Data taken from PubChem BioAssay AID1347076 (National Center for Advancing Translational Sciences (NCATS), 2019).
The campaign covered roughly 400,000 compounds. About 13,000 (3.2%) were called active. Not shown: some 18% with an inconclusive outcome. Calls follow the shape of the dose curve; as a rule, active = well fitted cell-killing curve with a large enough effect; inconclusive = small, poorly fitted or top-dose-only effect, or effect the other way; inactive = flat fitted curve, though single readings scatter. The list comes from a sample in which actives are over-represented; it also holds similar structures and randomly drawn compounds. Where a call stands in place of a potency, no number is given.

Assay: qHTS assay for MDR1-selective chemotherapeutics: Primary screen using the drug-selected MDR subline cells KB-V1; also: nearly all actives have a fitted effect of over 60% in size
Conditions: KB-V1 MDR cells viability, CellTiter-Glo, 72 h; series mostly up to 46.1 µM
How it was run: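 Compound-treated KB-V1 multidrug-resistant cells, 72 h, 37 degrees C; viability by CellTiter-Glo. Fitted qHTS curves give the values.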
Potency is read from the fitted curve at half-maximal effect.

Compound	Potency
CC(C)(C)OC(=O)N(Cc1ccccc1)Cc1ccc(OCc2cccc(NC(=O)c3ccccc3)c2)cc1	inactive
CCOC(=O)N1CCN(C(c2cccnc2)c2ccc3cccnc3c2O)CC1 (stereo not given)	16.4 µM (active)
O=C(CN1CCN(c2nc(-c3ccccc3)cs2)CC1)NCc1ccc2c(c1)OCO2	inactive
CCOC(=O)c1c(C)[nH]c(C)c1S(=O)(=O)N1CCC(C(=O)Nc2ccc(C)c(Cl)c2)CC1	inactive
Cc1ccc(C(O)c2ncc(-c3ccccc3F)[nH]2)cc1F (stereo not given)	inactive
Cc1ccc(C(=O)N/C(=C/c2ccc(-c3cccc([N+](=O)[O-])c3)o2)C(=O)NCCCN(C)C)cc1	inactive
O=[N+]([O-])c1ccc(NS(=O)(=O)c2ccccc2)c(Cl)c1	23.1 µM (active)
Cc1cc2ccccc2n1CCNC(=O)c1ccc(F)cc1	inactive
C[C@@H]1CN([C@@H](C)CO)S(=O)(=O)c2ccc(C#Cc3cccc(F)c3)cc2O[C@H]1CN(C)S(=O)(=O)c1cn(C)cn1	inactive
CN(C)/C=C/c1c(C#N)c(=O)ncn1Cc1ccccc1	inactive
CC(C)C[C@@H]1Cc2[nH][nH]c(=O)c2[C@H](CCc2ccccc2)O1	inactive
COc1cc(CNCCSc2nnnn2C)ccc1OCc1ccc(Cl)cc1Cl	inactive
CC(Oc1ccc(Br)cc1)C(=O)NCC(c1ccco1)N1CCCCC1 (stereo not given)	14.6 µM (active)
CCN(CC)CCNc1ncnc2c1cnn2-c1cc(Cl)ccc1C	inactive
Cc1ccc(S(=O)(=O)N2C[C@]3(O)C[C@@H]4C(=O)N(c5ccccc5)C(=O)[C@@H]4C[C@]3(OC(=O)NC3CC3)C2)cc1	inactive
COC(=O)c1c(NC(=O)C2CC(C)=C(C)CC2C(=O)O)sc2c1CCCCC2 (stereo not given)	inactive
CCCCn1nnnc1C(c1cc2ccccc2o1)N(C)Cc1ccc(Cl)c(Cl)c1 (stereo not given)	inactive
COc1cc(S(=O)(=O)N2CCN=C2c2ccccc2)ccc1Cl	16.4 µM (active)
Cc1csc(NCC(=O)c2c[nH]c3ccccc23)n1	inactive
O=c1c(-c2cccc(Cl)c2)c[nH]n1-c1ccccc1	inactive
COC(=O)C[C@H]1C=C[C@@H](NS(=O)(=O)c2ccc(C)cc2)[C@@H](CO)O1	inactive
Cc1cccc(-n2ccnc2SCC(=O)Nc2cc(C(F)(F)F)ccc2Cl)c1	inactive
Cc1cc(Cl)ccc1OCCCC(=O)NCc1ccncc1	16.4 µM (active)
CC(Nc1ccccc1)c1cccnc1 (stereo not given)	inactive

Compound	Potency
Cc1cccc(C(=O)NCC(=O)OCC(=O)N2CC3(C)CC2CC(C)(C)C3)c1 (stereo not given)	inactive
CCOC(=O)c1ccc(-c2ccc3ncnc(N(C)Cc4sccc4C)c3c2)o1	inactive
Cc1nn(Cc2ccc(C(=O)N3N=C(C(F)F)CC3(O)C(F)F)cc2)c(C)c1[N+](=O)[O-] (stereo not given)	8.2 µM (active)
COc1ccc(OCCn2cc(C(=O)C3CCCCC3)c3ccccc32)cc1	inactive
O=C(Cc1cccs1)N1CCCC(c2nc(-c3ccc(S(=O)(=O)N4CCCC4)cc3)no2)C1 (stereo not given)	20.6 µM (active)
O=S(=O)(Cc1ccc(Cl)cc1Cl)c1ccc(Cl)cc1	1.46 µM (active)
Cc1ccc(OCC(=O)Nc2ccccc2C(=O)NC2CC2)cc1	8.2 µM (active)
O=C(Cc1ccc(Cl)cc1)Nc1ccc2nn(-c3ccc(Cl)cc3)nc2c1	inactive
COc1ccc(S(=O)(=O)N/N=C\c2ccc(OC)c(COc3ccc(C)cc3[N+](=O)[O-])c2)cc1	inactive
CC1(C(=O)NS(=O)(=O)Cc2cccc(Cl)c2)CCN1C(=O)Cc1ccccc1 (stereo not given)	inactive
CCc1ccc(-c2nn3c(C)nnc3s2)cc1NC(=O)c1ccc(-c2cccc(Cl)c2)o1	inactive
Nc1nc2cc(Cl)ccc2n1N	inactive
COc1cccc(OC)c1C(=O)Nc1sc2c(c1C(N)=O)CCCC2	inactive
COc1ccc(CNS(=O)(=O)c2cc(-c3cc(C)no3)ccc2C(C)C)cc1	13 µM (active)
CN1CCN(C(=O)CCc2nc(-c3ccc(Cl)cc3)no2)CC1	inactive
CN1CCN(c2oc(-c3ccc(COc4ccc(Cl)cc4)o3)nc2C#N)CC1	inactive
Cc1ccc(NC(=O)c2cc3ccccc3o2)cc1	inactive
Cc1ccc(C(=O)Nc2ncccc2C)cc1S(=O)(=O)N1CCOCC1	inactive
Cc1ccc(S(=O)(=O)/N=C(/Nc2ccccn2)c2ccc(Cl)cc2)cc1	inactive
NS(=O)(=O)c1ccc(CNC(=O)c2cc(S(=O)(=O)N3CCOCC3)ccc2N2CCCC2)cc1	inactive
CCc1ccccc1OCC(=O)Nc1nnc(C2CC2)s1	inactive
COc1ccc(C(=O)Nc2cccc(NC(=O)c3ccc(OC)cc3OC)n2)c(OC)c1	inactive
Cc1cccc(C)c1NC(=O)CN1CCN(c2ccc(F)cc2)CC1	inactive
Cc1csc[n+]1CCC1CCCCC1	inactive

Compound	Potency
COc1ccc(C(=O)NC2CC(C)(C)Cc3c2cnn3-c2ccccc2C)o1 (stereo not given)	18.4 µM (active)
COc1ccc(CCNC(=O)c2cc(-c3ccc4c(c3)OCO4)on2)cc1OC	inactive
CN(c1ccccc1)S(=O)(=O)c1ccc(C(=O)N2CCN(c3ccccc3Cl)CC2)cc1	inactive
O=C(NCc1ccccc1)C(=O)NCC(c1ccco1)S(=O)(=O)c1ccc(Cl)cc1 (stereo not given)	inactive
CSc1ncccc1C(=O)N1CCCC(CCC(=O)NCc2ccccc2F)C1 (stereo not given)	inactive
COc1ccccc1-c1cc2nc(NCc3cccc(Cl)c3)ccn2n1	inactive
COc1ccc(NC(=O)CCC(=O)Nc2cc(OC)c(NC(=O)c3ccco3)cc2OC)c(OC)c1	inactive
N#C/C(=C\c1ccc(-c2cccc([N+](=O)[O-])c2)o1)C(=O)NCCN1CCOCC1	inactive
O=C(NC(c1ccc(Cl)cc1)c1cnccn1)C1CCN(Cc2ccc(Cl)cc2)CC1 (stereo not given)	inactive
COc1ccc([C@H]2C[C@@H](n3cc(COC(=O)c4ccccc4)nn3)[C@H](O)CN2C(=O)c2cccs2)cc1	inactive
Cc1c(NC(=O)COC(=O)/C=C/c2cccc(F)c2)c(=O)n(-c2ccccc2)n1C	inactive
O=C(N=C1SC2CS(=O)(=O)CC2N1Cc1ccccc1)c1ccccc1 (stereo not given)	inactive
COc1ccc(NC(C(=O)Nc2cccc(C(C)=O)c2)c2ccccc2)cc1 (stereo not given)	4.61 µM (active)
CCCCCCN1C[C@@H](O)[C@H](n2cc(COC(=O)c3ccccc3)nn2)C[C@@H]1c1ccc(Cl)cc1	inactive
CC1(C(=O)O)CCCN(C(=O)/C=C/c2ccccc2)C1 (stereo not given)	inactive
COc1ccc(C)cc1-n1nnnc1SCc1nc2ccccc2c(=O)[nH]1	5.17 µM (active)
O=C1c2ccccc2C(=O)N1CCCc1nc(-c2ccccc2)no1	18.4 µM (active)
CCNC(=O)C1(C)CCN(C(=O)c2ccccc2)C1 (stereo not given)	inactive
COc1cc([N+](=O)[O-])ccc1NC(=O)CN1CCCC1	inactive
COc1ccc(Cn2c(=O)sc3ccccc32)cc1OC	2.59 µM (active)
COc1ccc(NC(=O)N(C)C[C@H]2Oc3ncc(C#C[C@@H](C)O)cc3C(=O)N([C@H](C)CO)C[C@H]2C)cc1	inactive
Cc1ccc(C(=O)Nc2ccc(OCc3cc(=O)n4c5c(sc4n3)CCCC5)cc2)cc1	inactive
